According to PubChem BioAssay:
The source made the active and inactive calls.

Key:
[1] = small molecules captured by biotinylated probe aFSTL3 – biochemical, small-molecule microarray, fluorescence 635/667, stem cell growth factor project, primary screen (AID 1064); settings: higher = more signal;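 also: measures binding of the biotinylated anti-FSTL3 antibody to printed compounds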
[2] = binders from COS7 lysate, DM2A8 probe, primary screen, torsin A project, cell lysate, small-molecule microarray, fluorescence 635/667 (AID 1065); settings: higher = more signal, COS7 lysate expressing mutant human TOR1A
[3] = small molecules captured by biotinylated probe aFGF2 – biochemical, small-molecule microarray, fluorescence 635/667, stem cell growth factor project, primary screen (AID 1067); settings: higher = more signal;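 also: measures binding of biotinylated aFGF2 protein to printed compounds on slides; z-score merges feature fluorescence and signal-to-noise across triplicate slides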
[4] = small molecules captured by biotinylated probe aFGF10 – biochemical, small-molecule microarray, fluorescence 635/667, stem cell growth factor project, primary screen (AID 1071); settings: higher = more signal;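 also: score merges 667 nm spot intensity and signal to noise from triplicate slides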
[5] = molecular target: Neurogenic locus notch homolog protein 2 (Homo sapiens) (UniProt Q04721); assay: small molecules binding Notch2 protein – biochemical, small-molecule microarray, 635 nm fluorescence, stem cell growth factors, primary screen (AID 1073); settings: higher = more signal
Neurogenic locus notch homolog protein 2 (Homo sapiens), sequence (Q04721 whole entry, looked up, canonical isoform): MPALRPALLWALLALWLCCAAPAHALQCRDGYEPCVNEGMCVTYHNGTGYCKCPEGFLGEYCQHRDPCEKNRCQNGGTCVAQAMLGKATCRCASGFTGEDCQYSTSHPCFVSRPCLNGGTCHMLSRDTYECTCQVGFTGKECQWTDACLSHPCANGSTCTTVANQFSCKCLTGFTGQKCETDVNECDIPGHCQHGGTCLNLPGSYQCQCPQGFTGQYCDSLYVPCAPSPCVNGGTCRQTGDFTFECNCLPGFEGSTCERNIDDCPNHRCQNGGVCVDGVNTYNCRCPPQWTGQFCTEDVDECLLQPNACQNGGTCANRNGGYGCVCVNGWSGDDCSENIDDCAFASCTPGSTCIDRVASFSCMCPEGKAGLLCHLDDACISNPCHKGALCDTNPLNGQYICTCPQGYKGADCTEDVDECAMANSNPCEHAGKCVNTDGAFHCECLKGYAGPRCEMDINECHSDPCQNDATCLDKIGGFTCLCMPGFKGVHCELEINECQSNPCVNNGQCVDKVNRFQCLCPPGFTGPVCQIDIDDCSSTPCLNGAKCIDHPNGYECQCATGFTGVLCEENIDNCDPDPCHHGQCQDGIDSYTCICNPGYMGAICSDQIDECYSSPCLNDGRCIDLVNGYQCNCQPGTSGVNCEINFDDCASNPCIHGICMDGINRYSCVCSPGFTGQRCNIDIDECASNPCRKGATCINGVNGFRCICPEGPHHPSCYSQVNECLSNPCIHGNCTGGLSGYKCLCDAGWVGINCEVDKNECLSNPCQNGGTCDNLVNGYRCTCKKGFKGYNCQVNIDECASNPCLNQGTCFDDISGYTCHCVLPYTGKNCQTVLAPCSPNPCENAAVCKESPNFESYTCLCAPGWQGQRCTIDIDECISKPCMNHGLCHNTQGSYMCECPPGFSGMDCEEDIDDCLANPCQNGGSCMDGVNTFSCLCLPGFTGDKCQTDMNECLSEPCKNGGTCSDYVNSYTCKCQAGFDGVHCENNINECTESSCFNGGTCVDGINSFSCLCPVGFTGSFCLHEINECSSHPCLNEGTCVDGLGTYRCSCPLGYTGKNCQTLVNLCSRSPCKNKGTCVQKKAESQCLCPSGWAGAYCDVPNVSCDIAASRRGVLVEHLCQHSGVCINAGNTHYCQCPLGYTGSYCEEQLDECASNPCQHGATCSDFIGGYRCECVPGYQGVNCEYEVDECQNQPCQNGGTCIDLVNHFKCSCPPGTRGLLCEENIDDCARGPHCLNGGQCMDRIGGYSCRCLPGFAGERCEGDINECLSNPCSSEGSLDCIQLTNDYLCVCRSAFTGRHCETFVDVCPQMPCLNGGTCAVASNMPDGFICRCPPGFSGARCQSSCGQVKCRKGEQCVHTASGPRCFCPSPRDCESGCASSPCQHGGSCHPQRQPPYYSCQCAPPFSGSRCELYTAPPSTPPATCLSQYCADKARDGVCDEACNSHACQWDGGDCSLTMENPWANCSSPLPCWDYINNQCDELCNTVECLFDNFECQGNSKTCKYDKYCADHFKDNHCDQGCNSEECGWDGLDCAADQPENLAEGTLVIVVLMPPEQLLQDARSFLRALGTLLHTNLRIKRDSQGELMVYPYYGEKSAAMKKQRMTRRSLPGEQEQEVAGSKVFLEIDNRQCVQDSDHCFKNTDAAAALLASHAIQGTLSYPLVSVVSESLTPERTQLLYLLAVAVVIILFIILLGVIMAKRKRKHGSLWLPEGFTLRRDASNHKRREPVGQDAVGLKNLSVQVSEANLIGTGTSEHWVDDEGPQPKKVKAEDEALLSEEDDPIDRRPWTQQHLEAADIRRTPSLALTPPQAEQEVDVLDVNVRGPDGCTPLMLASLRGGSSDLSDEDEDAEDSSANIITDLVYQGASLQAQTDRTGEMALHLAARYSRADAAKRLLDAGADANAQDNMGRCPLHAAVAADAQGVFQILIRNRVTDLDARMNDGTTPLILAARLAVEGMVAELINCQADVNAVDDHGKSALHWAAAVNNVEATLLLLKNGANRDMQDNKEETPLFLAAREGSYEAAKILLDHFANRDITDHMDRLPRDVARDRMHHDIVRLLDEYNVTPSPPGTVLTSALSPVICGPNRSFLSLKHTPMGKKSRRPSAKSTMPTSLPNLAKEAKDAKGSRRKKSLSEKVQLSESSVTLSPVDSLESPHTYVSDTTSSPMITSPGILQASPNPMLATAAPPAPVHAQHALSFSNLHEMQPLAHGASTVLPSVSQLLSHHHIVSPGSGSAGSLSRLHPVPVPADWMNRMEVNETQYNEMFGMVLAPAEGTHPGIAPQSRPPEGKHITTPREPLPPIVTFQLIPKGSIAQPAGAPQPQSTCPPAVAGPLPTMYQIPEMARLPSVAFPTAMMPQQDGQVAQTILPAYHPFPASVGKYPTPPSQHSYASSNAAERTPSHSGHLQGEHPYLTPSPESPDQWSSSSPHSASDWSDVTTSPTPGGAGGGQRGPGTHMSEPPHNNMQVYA

[6] = molecular target: Pro-neuregulin-1, membrane-bound isoform (Homo sapiens) (UniProt Q02297); assay: small molecules binding neuregulin-1 protein – biochemical, small-molecule microarray, fluorescence 635/667, psychiatric disease protein project, primary screen (AID 1075); settings: NRG1 binding, 635 nm fluorescence, higher = more signal;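 also: score combines 667 nm spot fluorescence with signal to noise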
Pro-neuregulin-1, membrane-bound isoform (Homo sapiens), sequence (Q02297 whole entry, looked up, the tested form may be a part, canonical isoform): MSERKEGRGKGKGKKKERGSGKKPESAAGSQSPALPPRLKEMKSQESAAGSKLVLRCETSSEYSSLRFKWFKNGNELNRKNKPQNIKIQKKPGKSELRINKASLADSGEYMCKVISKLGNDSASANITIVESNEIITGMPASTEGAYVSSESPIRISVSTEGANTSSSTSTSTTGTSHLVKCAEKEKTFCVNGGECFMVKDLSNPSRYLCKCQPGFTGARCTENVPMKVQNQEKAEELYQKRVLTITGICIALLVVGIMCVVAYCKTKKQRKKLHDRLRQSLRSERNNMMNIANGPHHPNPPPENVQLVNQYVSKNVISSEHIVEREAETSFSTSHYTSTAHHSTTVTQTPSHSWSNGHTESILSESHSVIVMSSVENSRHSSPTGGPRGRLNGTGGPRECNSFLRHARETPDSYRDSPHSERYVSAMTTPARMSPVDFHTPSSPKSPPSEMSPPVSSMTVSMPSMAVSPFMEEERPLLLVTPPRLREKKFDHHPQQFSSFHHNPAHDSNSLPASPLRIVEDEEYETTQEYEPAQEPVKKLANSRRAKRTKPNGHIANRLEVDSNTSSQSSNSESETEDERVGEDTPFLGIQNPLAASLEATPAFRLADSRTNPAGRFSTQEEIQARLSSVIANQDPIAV

[7] = test system: Neuregulin-1 EGF-like domain; assay: small molecules binding NRG1 EGF domain – biochemical, small-molecule microarray, 635 nm fluorescence, primary screen (AID 1081); settings: higher = more signal;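 also: binding of the protein to compounds printed on small-molecule microarray slides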
[8] = FRG1 expression reporter modulators in myotubes – cell-based, C2C12 myotubes, firefly/Renilla luciferase, luminescence, FRG1 inhibition for FSHD, primary screen (AID 1084); settings: FRG1 promoter luciferase, higher = more signal, called active from +8 up or from −8 down
[9] = small molecules captured by biotinylated probe aFST – biochemical, small-molecule microarray, fluorescence 635/667, stem cell growth factor project, primary screen (AID 1086); settings: higher = more signal;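 also: score merges 667 nm fluorescence with signal-to-noise of each printed compound spot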
[10] = binders of probe aHhip on microarray, primary screen, stem cell growth factor project, biochemical, small-molecule microarray, fluorescence 635/667 (AID 1087); settings: higher = more signal;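 also: score merges spot fluorescence at 667nm with spot signal to noise ratio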

Row | SMILES | composite z-score [1] | composite z-score [2] | composite z-score [3] | composite z-score [4] | composite z-score [5] | composite z-score [6] | composite z-score [7] | z-score [8] | composite z-score [9] | composite z-score [10]
1 | COCOc1ccc(Br)cc1C(=O)[C@@H]1O[C@H]1c1cccc(OC)c1 | -0.305 | -0.0196 | -0.122 | 0.204 | 0.333 | -0.268 | 0.287 | -0.0714 (inactive) | -0.0156 | -0.202
2 | CCOC(=O)NN=C1C[C@@H](O)[C@@H](O)[C@@H]2[C@@H]3C(=O)N(c4ccc(F)cc4F)C(=O)[C@@H]3CC[C@@H]12 | -0.333 | 0.415 | -0.0659 | 0.281 | 0.493 | 0.594 | -0.0454 | -0.248 (inactive) | 0.627 | 0.0139
3 | CO[C@H]1COC(=O)CC=C[C@H](C)[C@@H](OC)COC(=O)[C@@H](C)COC(=O)CC=C[C@@H]1C | -0.834 | 2.17 | -0.152 | -0.938 | -1.22 | -0.652 | -0.513 | -0.862 (inactive) | 0.0281 | 0.106
4 | O=c1n(Cc2cc3c(cc2Cl)OCO3)c(=O)n2n1CC[C@@H]1C(=NOCc3ccccc3)[C@H]3O[C@H]3[C@@H](O)[C@@H]12 | -0.381 | 0.188 | -0.14 | 0.47 | 0.589 | 0.114 | 0.428 | -0.611 (inactive) | 0.764 | -0.0645
5 | CC(C)[C@@H](OCc1ccccc1)[C@H](C)C=NOC[C@@H](O)COCc1ccco1 | -0.457 | 0.84 | -0.251 | -0.416 | -1.08 | -0.417 | -0.569 | 0.887 (inactive) | -1.53 | -0.302
6 | COC(=O)CC=C[C@@H](C)[C@H](OCc1cccc(-c2ccccc2)c1)C1CCCCC1 | -0.131 | 0.0473 | -0.174 | -0.208 | 0.813 | 0.654 | 0.359 | 1.38 (inactive) | -0.48 | 0.189
7 | Cc1cc2c(c(=O)o1)[C@@H](O)[C@H]1O[C@H]1C2=O | -0.494 | 0.23 | -0.0103 | 0.336 | 0.378 | -0.167 | 0.239 | 0.446 (inactive) | 0.163 | 0.151
8 | O=C(NN=C1C[C@@H](O)[C@@H](O)[C@@H]2[C@@H]3C(=O)N(Cc4ccccc4)C(=O)[C@@H]3CC[C@@H]12)OCc1ccccc1 | -0.404 | 0.408 | -0.0229 | 0.155 | 0.495 | -0.358 | -0.871 | -0.119 (inactive) | -0.0711 | 0.233
9 | CCOC(=O)[C@H](CC(C)C)NC(=O)CCC1CC(OC(=O)NCc2cccc3ccccc23)CC2(CCCC(COC(=O)NCc3cccc(C(F)(F)F)c3)O2)O1 (stereo not given in full) | -0.5 | 0.0221 | -0.125 | 0.469 | 0.611 | -0.0419 | 0.0188 | -1.03 (inactive) | -0.262 | 0.0749
10 | CCCCC#C[C@@H]1C=C[C@H](OC(C)=O)[C@@H](COC(C)=O)O1 | -0.515 | 0.37 | -0.112 | 0.319 | 0.617 | 0.304 | 0.0329 | -1.28 (inactive) | 0.0643 | -0.134
11 | CCC1=NOC(CCC2CC(OC(=O)NCc3cccc4c3OCO4)CC3(CCCC(COC(=O)NCCc4ccccc4OC)O3)O2)C1 (stereo not given) | -0.173 | 0.13 | -0.0466 | 0.504 | 0.608 | 0.796 | 0.793 | 1.02 (inactive) | 0.243 | -0.151
12 | CCOC(=O)[C@H](CC(C)C)NC(=O)CCC1CC(OC(=O)NCc2cccc3ccccc23)CC2(CCCC(COC(=O)NCCc3ccc(Cl)cc3)O2)O1 (stereo not given in full) | -0.318 | -0.19 | -0.0797 | 0.293 | 0.461 | 0.533 | 0.744 | 1.83 (inactive) | -0.001 | -0.0994
13 | CC(C)CON=C1C[C@@H](O)[C@@H](O)[C@@H]2[C@@H]3C(=O)N(C4CCCCC4)C(=O)[C@@H]3CC[C@H]12 | -0.475 | 0.6 | -0.0383 | 0.848 | 1.14 | 0.936 | 0.743 | -0.276 (inactive) | 0.272 | -0.169
14 | COC(=O)CC=C[C@H](C)[C@@H](OCc1cccc(Br)c1)[C@@H](C)[C@H](OC)C1CCCCC1 | -0.191 | 0.451 | -0.245 | 0.106 | -0.723 | 0.419 | -0.3 | 1.23 (inactive) | -0.118 | 0.0024
15 | CC(C)=CCCC(C)=CCON=C1C[C@@H](O)[C@@H](O)[C@@H]2[C@@H]3C(=O)N(c4cccc(Oc5ccccc5)c4)C(=O)[C@@H]3CC[C@@H]12 | -0.473 | -0.314 | -0.0962 | 0.341 | 0.521 | 0.938 | 0.972 | 0.508 (inactive) | 0.34 | -0.0994
16 | C[C@H]1CC[C@H]2C(=O)O[C@H](COc3ccc(C(C)(C)C)cc3)CN2[C@@H]1c1ccc(Br)cc1 | -0.135 | 0.169 | -0.053 | -0.0634 | -0.0332 | 0.724 | -0.536 | -0.0935 (inactive) | 0.125 | -0.371
17 | COc1cccc([C@H]2Oc3ccc(OC)cc3C(=NO[C@H](C)c3cn([C@H](CO)Cc4ccccc4)nn3)[C@@H]2O)c1 | -0.129 | -0.0315 | -0.112 | -0.0993 | -0.468 | -0.72 | -0.504 | 0.787 (inactive) | 0.107 | -0.134

Row | SMILES | composite z-score [1] | composite z-score [2] | composite z-score [3] | composite z-score [4] | composite z-score [5] | composite z-score [6] | composite z-score [7] | z-score [8] | composite z-score [9] | composite z-score [10]
18 | CCOC(=O)[C@H](CC(C)C)NC(=O)CCC1CC(OC(=O)NCc2cccc3ccccc23)CC2(CCCC(COC(=O)NCc3ccncc3)O2)O1 (stereo not given in full) | -0.678 | 0.298 | -0.151 | 0.633 | 1.12 | 0.547 | 0.783 | -0.689 (inactive) | 0.407 | -0.236
19 | CC(C)=CCCC(C)=CCON=C1C[C@@H](O)[C@@H](O)[C@@H]2[C@@H]3C(=O)N(C(C)(C)C)C(=O)[C@@H]3CC[C@@H]12 | 0.0454 | 0.113 | -0.0473 | 0.257 | 0.0729 | -0.0925 | 0.184 | -0.519 (inactive) | 0.13 | -0.191
20 | Cc1ccc(S(=O)(=O)N[C@H]2COC(=O)CC=C[C@H](C)[C@@H](NS(=O)(=O)c3ccc(C)cc3)COC(=O)CC=C[C@@H]2C)cc1 | -0.546 | 0.391 | 0.16 | 0.395 | 0.434 | -0.107 | 0.0446 | 1.41 (inactive) | -0.118 | 0.166
21 | CCOC(=O)[C@H](Cc1ccccc1)NC(=O)CCC1CC(OC(=O)NCc2ccc3c(c2)OCO3)CC2(CCCC(COC(=O)NCCC(C)C)O2)O1 (stereo not given in full) | -0.545 | 0.107 | -0.0193 | 0.755 | 0.523 | 1.41 | 1.06 | 0.548 (inactive) | 0.169 | 0.268
22 | COc1ccc(COC(=O)NN=C2C[C@@H](O)[C@@H](O)[C@@H]3[C@@H]4C(=O)N(c5cccc(Oc6ccccc6)c5)C(=O)[C@@H]4CC[C@@H]23)cc1 | 0.809 | -0.107 | -0.0363 | -0.135 | -0.423 | -0.0521 | -0.265 | 0.331 (inactive) | 0.88 | 0.262
23 | COC(=O)[C@@H]1CC[C@@H](C)[C@H](c2ccc(Br)cc2)N1 | -0.364 | -0.0471 | -0.163 | 0.321 | 0.0422 | -0.303 | -0.356 | -1.02 (inactive) | -0.199 | -0.184
24 | CCc1cc2c(nc1CC)CCN(CCC(C)=NOC[C@H]1O[C@H](c3ccccc3)C=C[C@@H]1Oc1ccc(OC)cc1)C2 | 0.0529 | 0.732 | -0.178 | -0.147 | -0.391 | 0.121 | 0.734 | 1.39 (inactive) | 0.0567 | 0.12
25 | C#CCCCON=C1C[C@@H](O)[C@@H](O)[C@@H]2[C@@H]3C(=O)N(CCC(=O)OCC)C(=O)[C@@H]3CC[C@H]12 | -0.467 | 0.294 | -0.0502 | 0.481 | 0.872 | 0.64 | 0.685 | -1.41 (inactive) | 0.593 | -0.0994
26 | CCCNC(=O)OC[C@H]1O[C@H](c2ccccc2)C=C[C@@H]1Oc1ccc(OC)cc1 | -0.428 | 0.273 | 0.0299 | 0.594 | 0.344 | -0.327 | -0.0407 | -0.0983 (inactive) | -0.246 | -0.0994
27 | Cn1c(=O)n2n(c1=O)[C@H]1[C@H](O)[C@@H]3O[C@@H]3C(=O)[C@H]1CC2 | -0.439 | 0.197 | -0.128 | 0.355 | 0.584 | -0.208 | 0.712 | 0.101 (inactive) | 0.95 | 0.0053
28 | O=C1CCCC=C1C(CCc1ccccc1)OC(=O)c1ccc(Br)cc1 (stereo not given) | -0.351 | 0.0329 | -0.0841 | 0.335 | 0.047 | -0.532 | -0.529 | 3.31 (inactive) | -0.205 | -0.137
29 | COc1ccc(O[C@H]2C=C[C@@H](c3ccccc3)O[C@@H]2CON=CC[C@@H]2C=C[C@H](OC(C)=O)[C@@H](COC(C)=O)O2)cc1 | -0.142 | 0.0191 | -0.0667 | 0.138 | -0.265 | -0.364 | -0.216 | 1.01 (inactive) | 0.388 | -0.0994
30 | CC(C)=NO[C@H](C)c1cn([C@H](CO)Cc2ccccc2)nn1 | -0.125 | 0.364 | -0.0737 | -0.116 | 0.0781 | 0.274 | 0.316 | -0.266 (inactive) | 0.0676 | 0.0972
31 | COC(=O)[C@H](C)NC(=O)CCC1CC(OC(=O)NCc2ccc3c(c2)OCO3)CC2(CCCC(COC(=O)NCCc3ccccc3OC)O2)O1 (stereo not given in full) | -0.587 | 0.172 | -0.171 | 0.16 | 0.138 | 0.597 | 0.751 | 1.06 (inactive) | -0.17 | 0.0274
32 | COC(=O)[C@H](C)NC(=O)CCC1CC(OC(=O)NCc2ccc3c(c2)OCO3)CC2(CCCC(COC(=O)NCc3cccc(C(F)(F)F)c3)O2)O1 (stereo not given in full) | -0.0199 | 0.325 | -0.1 | 0.688 | 0.679 | 0.151 | 0.795 | -0.15 (inactive) | 0.307 | 1.19
33 | CSCC[C@@H]1NC(=O)CC=C[C@@H](C)COC(=O)[C@@H](C)COC1=O | -0.324 | 2.62 | -0.144 | -0.456 | -0.239 | -1.21 | 0.129 | -0.371 (inactive) | -0.485 | -0.391
